Several values for one entry are separate records, joined by “and”; a condition that tells them apart may be missing. Identical values can stand only once. Unmarked numbers belong to inactive results. Inconclusive results are not listed. Activity calls are given as the source filed them. Unless noted, calls follow the shape of the dose curve; as a rule, active = well fitted curve in the direction sought with a large enough effect; inconclusive = small, poorly fitted or top-dose-only effect, or another doubt; inactive = no such curve, though single readings can be large; an effect the other way counts as inactive or inconclusive.

The text below walks through data of PubChem BioAssay (NCATS).

A short description of assay [1]: Cell Viability - MRC5 (AID 434; calls by dose curve;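 also: potency is read from the fitted curve at half-maximal effect; cells exposed to compound for 40 hours at 37 °C; potency reflects cytotoxicity seen as loss of intracellular ATP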). The conditions noted are these: MRC5 lung fibroblast viability, qHTS. The method in brief: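 Decrease in intracellular ATP, quantified by luciferase light output, reflects compound toxicity toward MRC5 cells exposed for 40 hr in complete culture medium. Concentration-response curves, scaled between DMSO and 100 uM tamoxifen, gave AC50 values.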
(In general: Quantitative high-throughput screening tests each substance at several concentrations.)

Assay [2] can be described thus: Cell Viability - SK-N-SH (AID 435; calls by dose curve;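 also: potency is read from the fitted curve at half-maximal effect; compound exposure lasted 40 h at 37 °C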). The conditions noted are these: SK-N-SH neuroblastoma cell viability qHTS. In a few lines:
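Luminescent ATP signal served as the viability read-out after 40 hours of compound treatment of human neuroblastoma SK-N-SH cells. Concentration-response data, scaled between DMSO and 100 uM tamoxifen, gave AC50 values by standard Hill modeling.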

Assay [3] can be described thus: qHTS assay for small molecule activators of the p53 signaling pathway (AID 651743; active = well fitted activation curve with a large enough effect in the signal ratio, not every such curve was filed as active; the % refers to the signal ratio; also: % of control where 0% means no effect). The conditions noted are these: HCT-116 p53RE-bla, beta-lactamase FRET ratio, 16 h; stronger effect = higher value. In a few lines: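 Agonist-mode quantitative HTS in HCT-116 cells carrying a p53-response-element beta-lactamase reporter; 16 h compound treatment at 37 C, then FRET substrate loading for 2 h at room temperature and fluorescence read.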

A short description of assay [4]: qHTS assay for small molecule disruptors of the mitochondrial membrane potential - 1 hr assay (AID 651754; calls by dose curve; also: potency is read from the fitted curve at half-maximal effect; nearly all actives have a fitted effect of over 35% in size). The method in brief: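 Mitochondrial potential in living HepG2 cells after 1 hr compound treatment at 37C was read with Mito-MPS dye added for a further 30 min. Red aggregate and green monomer fluorescence were measured; loss of potential leaves dye as cytoplasmic monomers.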

Assay [5] in a line: qHTS assay for small molecule disruptors of the mitochondrial membrane potential - 5 hr assay (AID 651755; calls by dose curve; also: potency is read from the fitted curve at half-maximal effect; nearly all actives have a fitted effect of over 40% in size). The note with it: JC-1-type ratio dye. In a few lines:
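Seed HepG2 overnight, add compound, incubate 5 hr at 37C and 5% CO2, stain 30 min with Mito-MPS, then measure monomer (490/535 nm) and aggregate (540/590 nm) fluorescence.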

The nature of assay [6]: qHTS assay for environmental chemicals that activate the Aryl hydrocarbon Receptor (AhR) signaling pathway (AID 651777). Also: % of control where 0% means no effect; nearly all actives have a fitted effect of over 15% in size. The conditions noted are these: 1A2-DRE human hepatoma cells, luciferase, 24 h; stronger effect = higher value. The method in brief: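 Quantitative HTS in stably transfected human liver-derived cells whose luciferase gene sits downstream of the CYP1A2 promoter and dioxin response element. After 24 hr exposure at 37 C, One-Glo luminescence was measured.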

The nature of assay [7]: qHTS assay for small molecule agonists of the antioxidant response element (ARE) signaling pathway measured by Nrf2-dependant transcriptional activity - cell viability counter screen (AID 720653; active = well fitted curve in the direction sought with a large enough effect in the repeat runs; an effect the other way counts as inactive or inconclusive; also: % is scaled to controls: 0 for no effect and ±100 for the full control effect). The conditions noted are these: ARE-bla HepG2 viability, CellTiter-Glo ATP luminescence, 16 h; max response: stronger effect = lower value. In a few lines:
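ARE-bla HepG2 cells (2,000/well) rested 5 hrs at 37C/5% CO2, then exposed to compounds in DMSO for 16 hrs. Viability was read in the same wells as intracellular ATP by luminescence, 30 min at room temperature after reagent addition.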

Assay [8] is described as follows: qHTS assay for cell viability of HEK293 cells (AID 743288). Also: % is scaled to controls: 0 for no effect and ±100 for the full control effect; nearly all actives have a fitted effect of over 50% in size. The note with it: ATP luminescence (CellTiter-Glo), 18 h; max response: stronger effect = lower value. The method in brief:
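Viable-cell counts were inferred from luciferase-based ATP content in HEK293 cells seeded at 2,000/well, pre-incubated ≥5 h, then dosed with DMSO-solubilised compounds for 18 h at 37 C.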

Assay [9] concerns the target Cytochrome P450 3A4 (Homo sapiens) (UniProt P08684). Nature of the assay: qHTS Assay for Inhibitors and Substrates of Cytochrome P450 3A4 (AID 884). Also: % is scaled to controls: 0 for no effect and ±100 for the full control effect; nearly all actives have a fitted effect of over 50% in size. The note with it: recombinant CYP3A4, Luciferin-PPXE luminescence; series mostly up to 57.1 µM. In a few lines: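 Luminescent readout of luciferin produced by CYP3A4 (20 nM) dealkylation of Luciferin-PPXE, 25 uM (its KM). NADPH-driven reaction ran 60 min at RT after 10 min compound preincubation; data scaled to 57 uM ketoconazole as 100% inhibition.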

Assay [10] is described as follows: Confirmation and Secondary Assay for Modulators of Hemoglobin Beta Chain Splicing at IVS2 654 locus (AID 910).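 Also: per-well total GFP intensity by laser scanning cytometry after 2-day treatment; % of control where 0% means no effect.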 The conditions noted are these: HeLa EGFP-654 splicing reporter, GFP fluorescence, 48 h; series mostly up to 46.1 µM. In a few lines: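 HeLa cells stably carrying EGFP interrupted by mutant beta-globin IVS2-654 intron (CMV-driven) were treated with compound for 2 days at 37C; corrected splicing was scored as total peak GFP intensity per well (488 nm excitation, 500-520 nm emission).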

Assay [11] can be described thus: Confirmation and Secondary Assay for Modulators of Hemoglobin Beta Chain Splicing at IVS2 705 locus (AID 930).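 Also: HeLa cells stably expressing the EGFP-705 splicing reporter; GFP fluorescence per well restored by corrected splicing of the IVS2-705 intron in EGFP; % of control where 0% means no effect.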 The note with it: HeLa EGFP-705 splicing reporter, GFP fluorescence, 48 h; series mostly up to 46.1 µM. In a few lines:
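First, HeLa EGFP-705 cells are seeded at 500/well in Optimem with 2% FCS and left overnight. Next, compound or DMSO is added for 2 days. Finally wells are laser-scanned and total peak GFP intensity scored.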

For assay [12], the target named is ATP-dependent 6-phosphofructokinase (Trypanosoma brucei brucei) (UniProt O15648). Nature of the assay: qHTS Assay to Find Inhibitors of T. brucei phosphofructokinase: hit validation (AID 492961).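 Also: luminescence reports ADP formed as PFK phosphorylates fructose-6-phosphate with ATP; % is scaled to controls: 0 for no effect and ±100 for the full control effect.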 The conditions noted are these: T. brucei PFK, ADP-Glo luminescence; series mostly up to 51.4 µM. In a few lines: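 Reaction: 0.1 M triethanolamine pH 8.0, 5 mM MgCl2, F6P 0.5 mM, ATP 0.1 mM, PFK 1.25 nM, 45 min RT. Read-out: ADP-Glo luminescence. Analysis: concentration-response fits, classed by r2 and efficacy.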

The target in assay [13] is Ubiquitin carboxyl-terminal hydrolase 1 (Homo sapiens) (UniProt O94782). Nature of the assay: Inhibitors of USP1/UAF1: Pilot qHTS (AID 504865).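 Also: rhodamine fluorescence freed from ubiquitin-rhodamine substrate followed over time; top concentration of the series differs between compounds; % is scaled to controls: 0 for no effect and ±100 for the full control effect; nearly all actives have a fitted effect of over 35% in size.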 The conditions noted are these: purified USP1/UAF1, Ub-rhodamine cleavage fluorescence; series mostly up to 114 µM. In a few lines: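 In 50mM HEPES pH 7.8 containing 0.5mM EDTA, 1mM TCEP, 0.1 mg/ml BSA and 0.01% Tween-20, 1nM USP1/UAF1 is exposed to compound for 15 min, then Ub-Rho (150nM final) is added and fluorescence is read over time.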

Assay [14] addresses Luciferin 4-monooxygenase (Photinus pyralis) (UniProt P08659). Nature of the assay: Biochemical firefly luciferase enzyme assay for NPC (AID 624030).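 Also: purified P. pyralis luciferase at 10 nM with luciferin and ATP substrate; 0% = DMSO and -100% = full luciferase inhibition by PTC124 control; nearly all actives have a fitted effect of over 70% in size.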 The conditions noted are these: purified P. pyralis luciferase, luminescence, 5 min; series mostly up to 58.6 µM. The method in brief:
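Counter-screen for direct inhibition of the luciferase enzyme by approved-drug library compounds, run at 10 nM enzyme in 50 mM Tris acetate (final). Luminescence was read within 5 min of enzyme-buffer addition and normalized to PTC124 versus DMSO (0%).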

Assay [15] can be described thus: S16 Schwann cell viability assay (CellTiter-Glo assay) (AID 624031).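 Also: native untransfected S16 rat Schwann cells; plate controls were DMSO-treated cells for no effect and cell-free wells for full effect; nearly all actives have a fitted effect of over 70% in size.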 The conditions noted are these: S16 rat Schwann cells viability, 24 h; series mostly up to 57.5 µM. In a few lines: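 Counter-screen for cytotoxicity: parental S16 rat Schwann cells lacking the PMP22 reporters, treated 24 h with compound, viability from cellular ATP by CellTiter-Glo luminescence, normalized to DMSO (0%) and no-cell wells.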
Background: In ATP-based viability assays light output follows the ATP content of the culture.

Assay [16] is described as follows: S16 Schwann cell PMP22 intronic element firefly luciferase assay (AID 624032).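 Also: plate controls were DMSO for no effect and PTC124 positive control mean for full effect; nearly all actives have a fitted effect of over 30% in size.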 The note with it: S16 rat Schwann cells, PMP22 element FLuc, 24 h; series mostly up to 57.5 µM. The method in brief:
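Rat S16 Schwann cells stably carrying a PMP22 intronic element-driven Fluc reporter were seeded overnight, then exposed to compounds for 24 h at 37 °C. Luminescence was normalized to PTC124 (positive control) and DMSO (0% activity).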

A further assay relates to 3D7. Nature of the assay: qHTS profiling for inhibitors of Plasmodium falciparum proliferation (AID 504749). Also: nearly all actives have a fitted effect of over 60% in size. Also: potency is read from the fitted curve at half-maximal effect. The conditions noted are these: P. falciparum in erythrocytes, SYBR Green DNA, 72 h; series mostly up to 28.7 µM. The method in brief:
(§1)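 Quantitative HTS: compounds pinned into medium, infected erythrocytes added (0.3% parasitemia, 2.5% hematocrit), 72 h culture at 37 C under 5% CO2. Saponin/Triton lysis with SYBR Green I, overnight RT, then fluorescence read.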

A further assay relates to 7G8. The assay is described as above. The note with it: P. falciparum in erythrocytes, SYBR Green DNA, 72 h; series mostly up to 28.7 µM. The method in brief:
as §1

The test system of the next assay is AA1029. Described as above. The conditions noted are these: P. falciparum in erythrocytes, SYBR Green DNA, 72 h; series mostly up to 28.7 µM. The method in brief:
as §1

The test system of the next assay is AS120. The description is as above. The conditions noted are these: P. falciparum in erythrocytes, SYBR Green DNA, 72 h; series mostly up to 28.7 µM. The method in brief:
as §1

Ubiquitin carboxyl-terminal hydrolase 1 (Homo sapiens), sequence (O94782 whole entry, looked up): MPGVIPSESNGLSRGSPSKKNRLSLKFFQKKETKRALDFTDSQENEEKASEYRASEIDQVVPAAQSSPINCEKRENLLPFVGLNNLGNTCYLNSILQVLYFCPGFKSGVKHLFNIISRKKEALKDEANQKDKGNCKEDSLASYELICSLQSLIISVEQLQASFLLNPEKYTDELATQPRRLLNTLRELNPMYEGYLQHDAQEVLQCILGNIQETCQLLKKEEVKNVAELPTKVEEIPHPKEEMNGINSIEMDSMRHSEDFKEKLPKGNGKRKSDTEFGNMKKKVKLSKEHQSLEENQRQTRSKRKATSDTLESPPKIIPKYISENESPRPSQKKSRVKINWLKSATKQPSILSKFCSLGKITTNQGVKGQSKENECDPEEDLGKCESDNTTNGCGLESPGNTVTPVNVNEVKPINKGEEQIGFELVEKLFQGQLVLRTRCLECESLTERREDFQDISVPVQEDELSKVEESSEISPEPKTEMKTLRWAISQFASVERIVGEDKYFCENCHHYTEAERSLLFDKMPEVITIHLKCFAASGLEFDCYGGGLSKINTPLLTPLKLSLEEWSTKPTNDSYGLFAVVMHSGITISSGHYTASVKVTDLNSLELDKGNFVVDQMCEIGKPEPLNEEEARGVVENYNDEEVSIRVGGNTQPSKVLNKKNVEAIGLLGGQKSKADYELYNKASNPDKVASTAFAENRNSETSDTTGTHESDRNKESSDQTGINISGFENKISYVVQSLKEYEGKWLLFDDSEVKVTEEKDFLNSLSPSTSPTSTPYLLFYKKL
Luciferin 4-monooxygenase (Photinus pyralis), sequence (P08659 whole entry, looked up): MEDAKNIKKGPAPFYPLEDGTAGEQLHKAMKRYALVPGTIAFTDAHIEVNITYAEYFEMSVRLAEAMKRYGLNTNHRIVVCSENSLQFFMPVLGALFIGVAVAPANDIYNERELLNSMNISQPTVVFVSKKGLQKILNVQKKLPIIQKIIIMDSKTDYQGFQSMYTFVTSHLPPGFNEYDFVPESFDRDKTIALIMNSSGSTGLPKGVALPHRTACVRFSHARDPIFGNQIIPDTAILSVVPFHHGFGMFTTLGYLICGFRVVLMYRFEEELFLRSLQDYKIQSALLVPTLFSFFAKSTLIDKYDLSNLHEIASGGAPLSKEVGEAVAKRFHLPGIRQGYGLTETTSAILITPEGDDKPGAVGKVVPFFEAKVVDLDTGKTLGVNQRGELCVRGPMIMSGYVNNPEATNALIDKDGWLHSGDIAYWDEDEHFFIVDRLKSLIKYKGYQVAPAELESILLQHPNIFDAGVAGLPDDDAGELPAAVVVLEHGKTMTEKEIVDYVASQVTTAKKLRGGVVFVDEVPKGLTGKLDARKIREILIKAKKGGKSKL
ATP-dependent 6-phosphofructokinase (Trypanosoma brucei brucei), sequence (O15648 whole entry, looked up): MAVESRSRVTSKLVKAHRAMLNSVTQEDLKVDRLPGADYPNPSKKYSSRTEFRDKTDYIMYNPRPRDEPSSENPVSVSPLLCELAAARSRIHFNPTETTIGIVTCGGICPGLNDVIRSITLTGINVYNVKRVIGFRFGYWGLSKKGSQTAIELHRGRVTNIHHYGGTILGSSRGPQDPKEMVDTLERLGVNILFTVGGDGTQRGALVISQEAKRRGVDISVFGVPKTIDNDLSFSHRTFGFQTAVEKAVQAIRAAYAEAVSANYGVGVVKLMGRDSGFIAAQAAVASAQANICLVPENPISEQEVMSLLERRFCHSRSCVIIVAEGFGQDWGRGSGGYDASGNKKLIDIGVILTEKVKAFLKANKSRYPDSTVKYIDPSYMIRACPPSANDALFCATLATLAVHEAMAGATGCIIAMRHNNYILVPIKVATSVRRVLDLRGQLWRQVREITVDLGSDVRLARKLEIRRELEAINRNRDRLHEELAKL
Cytochrome P450 3A4 (Homo sapiens), sequence (P08684 whole entry, looked up): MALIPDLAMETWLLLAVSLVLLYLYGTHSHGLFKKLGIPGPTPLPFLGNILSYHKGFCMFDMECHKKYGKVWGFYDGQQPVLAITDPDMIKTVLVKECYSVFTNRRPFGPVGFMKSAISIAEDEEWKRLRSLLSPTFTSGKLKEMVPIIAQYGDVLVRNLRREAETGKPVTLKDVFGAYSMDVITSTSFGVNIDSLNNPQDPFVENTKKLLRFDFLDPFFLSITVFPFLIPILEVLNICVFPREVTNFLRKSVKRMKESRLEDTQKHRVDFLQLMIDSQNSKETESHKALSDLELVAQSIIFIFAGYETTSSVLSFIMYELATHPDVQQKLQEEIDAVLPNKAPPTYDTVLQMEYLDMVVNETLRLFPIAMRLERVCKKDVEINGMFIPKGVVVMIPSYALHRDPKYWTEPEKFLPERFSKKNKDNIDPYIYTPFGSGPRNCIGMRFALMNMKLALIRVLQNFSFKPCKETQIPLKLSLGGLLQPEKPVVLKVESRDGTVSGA

`Nc1ccc(N)c([N+](=O)[O-])c1`: the Potency in assay [1] is greater than 92 µM; in assay [2] it was greater than 92 µM; in assay [4] it was 29.8 µM (active); in assay [5] it was 29.8 µM (active). The activation in [3] was -0.975% and -0.0594%; in assay [6] it was 3.75%. Besides, the max response in assay [7] was -19.5% and -28.1%; in assay [8] it was -1.33% and -23.7%.

Regarding `CCCCC(=O)N(Cc1ccc(-c2ccccc2-c2nn[nH]n2)cc1)C(C(=O)O)C(C)C` (stereo not given), the Potency entry (in [9]; in [13]; in assay [14]; in assay [16]; in the assay on 3D7; with AA1029) was “inactive” throughout. The Potency result in the assay on AS120 is “inactive”. For the same molecule, the result in assay [10], in assay [11], in assay [12] and in assay [15] was inactive. For the same molecule, the Potency in the assay with 7G8 was 11.2 µM (active).
